In PubChem BioAssay (NCATS) one finds Potency data, which are given here for 21 compounds.

Assay in all cases: qHTS profiling for inhibitors of Plasmodium falciparum proliferation (AID 504749); note: nearly all actives have a fitted effect of over 60% in size
Common to all, as to conditions: P. falciparum in erythrocytes, SYBR Green DNA, 72 h; series mostly up to 28.7 µM

For one assay, the system named is DFO2036. The method in brief:
(§1)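 Each compound contacts P. falciparum-infected red blood cells for 72 h at 37 C; lysis buffer (Tris, EDTA, saponin, Triton X, SYBR Green I) is added and fluorescence measured next morning; values normalized to controls.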

The subject of the next assay is DIV14. The procedure, abridged:
as §1

In another assay the test system is DIV17. The method in brief:
as §1

The test system of another assay is DIV30. The method in brief: as §1
In a further assay the test system is Dd2. The procedure, abridged:
as §1

A further assay has as its system ECU. The procedure, abridged:
as §1

The test system of another assay is FAB9. The procedure, abridged:
as §1

A further assay deals with GB4. The method in brief:
as §1

The next assay concerns HB3. The method in brief:
as §1

For another assay, the system named is ICS. The procedure, abridged:
as §1

Inconclusive results are not listed. Calls of active or inactive are those of the source. Calls come from the whole dose curve; as a rule, active = well fitted inhibition curve with a large enough effect; inconclusive = small, poorly fitted or top-dose-only effect; inactive = flat fitted curve, though single readings scatter.
Potency is the fitted concentration of half-maximal effect.

As for `C#C[C@]1(OC(C)=O)CC[C@H]2[C@@H]3CCC4=C[C@@H](OC(C)=O)CC[C@@H]4[C@H]3CC[C@@]21C`, the Potency result with DFO2036, with DIV14, in the assay on DIV17, in the assay on DIV30, with Dd2 and in the assay on ECU was “inactive” throughout. Moreover, the Potency entry with FAB9, in the assay with GB4, in the assay with HB3 and with ICS was “inactive” in each case.

With `C=CCc1ccc(O)c(OC)c1`, the Potency result in the assay with DFO2036, with DIV14, in the assay with DIV17, with DIV30, with Dd2 and in the assay on ECU was “inactive” in each case. The Potency entry in the assay with FAB9, in the assay on GB4, with HB3 and with ICS was “inactive” each time.

On to `CC(=O)OCC(=O)NCCCOc1cccc(CN2CCCCC2)c1`, for which the Potency result in the assay on DFO2036, in the assay with DIV14, in the assay on DIV17, in the assay with DIV30, with Dd2 and with ECU was “inactive” in each case. Further, the Potency result in the assay on FAB9, in the assay with GB4, with HB3 and in the assay on ICS was “inactive” each time.

With `C[C@@H]1CN(CCCn2c3ccccc3c3ccccc32)C[C@H](C)N1`, the Potency with DFO2036 is 14.1 µM (active); in the assay with DIV14, 2.39 µM (active); with DIV17, 4.78 µM (active); in the assay on DIV30, 9.53 µM (active); in the assay on Dd2, 6.31 µM (active); in the assay with ECU, 10 µM (active). Further, the Potency was 13.5 µM (active) in the assay with GB4 and 5.01 µM (active) in the assay on ICS. Moreover, the Potency result in the assay on FAB9 and in the assay on HB3 was “inactive” each time.

In the case of `NC(CO)(CO)CO`, the Potency result in the assay on DFO2036, in the assay with DIV14, with DIV17, in the assay with DIV30, with Dd2 and in the assay on ECU was “inactive” in each case. Moreover, the Potency entry with FAB9, with GB4, in the assay on HB3 and with ICS was “inactive” each time.

For `O=C(O)CNC(=O)c1ccccc1`, the Potency result in the assay on DFO2036, in the assay with DIV14, in the assay on DIV17, in the assay with DIV30, in the assay on Dd2 and with ECU was “inactive” in each case. The Potency entry in the assay on FAB9, in the assay on GB4, in the assay on HB3 and in the assay on ICS was “inactive” throughout.

In the case of `CCCCCCCCCCCCCCCC[N+](C)(C)CC`, the Potency in the assay on DFO2036 was 2.82 µM (active); in the assay with DIV14, 7.57 µM (active); with DIV17, 7.57 µM (active); with DIV30 it was 5.36 µM (active); in the assay on Dd2 it was 6.31 µM (active); in the assay with ECU, 5.01 µM (active). The Potency in the assay on FAB9 is 7.94 µM (active); in the assay with GB4, 3.79 µM (active); in the assay with HB3, 7.08 µM (active); in the assay with ICS, 1.41 µM (active).

In the case of `CC(=O)Oc1ccc(C(c2ccc(OC(C)=O)cc2)c2ccccn2)cc1`, the Potency entry with DFO2036, in the assay on DIV14, with DIV17, in the assay on DIV30, in the assay with Dd2 and in the assay on ECU was “inactive” in each case. For the same compound, the Potency entry with FAB9, in the assay on GB4, with HB3 and in the assay on ICS was “inactive” each time.

Regarding `O=C(O)CCCCC(=O)O`, the Potency result in the assay on DFO2036, with DIV14, in the assay with DIV17, in the assay with DIV30, with Dd2 and in the assay on ECU was “inactive” throughout. The Potency entry in the assay with FAB9, with GB4, with HB3 and with ICS was “inactive” each time.

For `COCc1c(C(C)C)nc(C(C)C)c(/C=C/[C@@H](O)C[C@@H](O)CC(=O)O)c1-c1ccc(F)cc1`, the Potency entry with DFO2036, in the assay on DIV14, in the assay with DIV17, in the assay with DIV30, in the assay on Dd2 and with ECU was “inactive” each time. Besides, the Potency entry with FAB9, with GB4, with HB3 and in the assay with ICS was “inactive” each time.

Take `NCCC(O)(P(=O)(O)O)P(=O)(O)O`: the Potency result in the assay on DFO2036, in the assay with DIV14, in the assay on DIV17, in the assay with DIV30, in the assay on Dd2 and in the assay on ECU was “inactive” throughout. Also, the Potency result in the assay on FAB9, with GB4, in the assay on HB3 and in the assay with ICS was “inactive” each time.

`COc1cccc2c1C(=O)c1c(O)c3c(c(O)c1C2=O)C[C@@](O)(C(C)=O)C[C@@H]3O[C@H]1C[C@H](N)[C@H](O)[C@H](C)O1`: the Potency in the assay with DFO2036 was 4.47 µM (active); with DIV14, 1.9 µM (active); in the assay on DIV17, 1.35 µM (active); in the assay on DIV30 it was 6.75 µM (active); in the assay with Dd2 it was 2.24 µM (active); with ECU it was 8.91 µM (active). Also, the Potency in the assay on FAB9 is 3.98 µM (active); with GB4 it was 1.9 µM (active); in the assay with HB3, 4.47 µM (active); with ICS, 1.41 µM (active).

As to `C[C@]12CCC(=O)C=C1CC[C@H]1[C@@H]3CC[C@](O)(C(=O)CO)[C@@]3(C)C[C@H](O)[C@@]12F`, the Potency entry with DFO2036, in the assay on DIV14, in the assay with DIV17, with DIV30, with Dd2 and in the assay with ECU was “inactive” each time. The Potency entry in the assay on FAB9, in the assay on GB4, in the assay with HB3 and in the assay on ICS was “inactive” in each case.

For `Cc1c(C(N)=O)cc([N+](=O)[O-])cc1[N+](=O)[O-]`, the Potency entry in the assay with DFO2036, with DIV14, with DIV17, in the assay with DIV30, in the assay with Dd2 and with ECU was “inactive” in each case. Also, the Potency result with FAB9, in the assay on GB4, in the assay with HB3 and in the assay on ICS was “inactive” each time.

In the case of `CCN(CC)C(=O)/C(C#N)=C/c1cc(O)c(O)c([N+](=O)[O-])c1`, the Potency entry in the assay with DFO2036, in the assay on DIV14, in the assay on DIV17, with DIV30, in the assay with ECU and in the assay with FAB9 was “inactive” each time. Besides, the Potency result with GB4 and in the assay on HB3 was “inactive” each time. For the same compound, in the assay on Dd2, the Potency is 0.447 µM (active).

In the case of `Nc1ccc(/C=C/c2ccc(N)cc2S(=O)(=O)O)c(S(=O)(=O)O)c1`, the Potency entry in the assay on DFO2036, in the assay on DIV14, in the assay on DIV17, in the assay with DIV30, in the assay with Dd2 and in the assay on ECU was “inactive” throughout. Besides, the Potency result in the assay with FAB9, in the assay on GB4, in the assay on HB3 and in the assay with ICS was “inactive” in each case.

Consider `CCOc1ccc(NC(=O)CC(C)O)cc1` (centres undefined), for which the Potency result in the assay with DFO2036, with DIV14, with DIV17, in the assay with DIV30, with Dd2 and in the assay with ECU was “inactive” each time. The Potency entry with FAB9, in the assay on GB4, in the assay on HB3 and in the assay on ICS was “inactive” in each case.

Regarding `CC(=O)N(O)CCCCCNC(=O)CCC(=O)N(O)CCCCCNC(=O)CCC(=O)N(O)CCCCCN`, the Potency entry in the assay with DFO2036, in the assay with DIV14, in the assay on DIV17, in the assay on DIV30, with Dd2 and in the assay with ECU was “inactive” throughout. The Potency result with FAB9, in the assay with GB4, in the assay with HB3 and in the assay with ICS was “inactive” each time.

Consider `CN(C)/N=N/c1nc[nH]c1C(N)=O`, for which the Potency result in the assay on DFO2036, with DIV14, in the assay with DIV17, with DIV30, with Dd2 and with ECU was “inactive” in each case. Further, the Potency entry in the assay with FAB9, in the assay on GB4, in the assay on HB3 and in the assay on ICS was “inactive” in each case.

For `Cc1cc(N)c2cc(NC(=O)Nc3ccc4nc(C)cc(N)c4c3)ccc2n1`, the Potency was 5.62 µM (active) in the assay with DFO2036; 13.5 µM (active) with DIV14; 10.7 µM (active) in the assay on DIV17; 6.01 µM (active) with DIV30; 0.891 µM (active) with Dd2; 10 µM (active) with ECU. Moreover, the Potency with FAB9 was 5.01 µM (active); with GB4 it was 7.57 µM (active); in the assay with HB3, 4.47 µM (active); in the assay on ICS, 5.01 µM (active).

Take `CN=C(NC#N)NCCSCc1csc(N=C(N)N)n1`: the Potency result in the assay with DFO2036, with DIV14, in the assay with DIV17, with DIV30, with Dd2 and in the assay with ECU was “inactive” throughout. In addition, the Potency entry with FAB9, in the assay with GB4, with HB3 and in the assay on ICS was “inactive” in each case.
